ChEMBL document CHEMBL1157539, “Thousands of chemical starting points for antimalarial lead identification” (Nature, 2010)

system: Plasmodium falciparum; assay: GSK_TCMDC: Inhibition of Plasmodium falciparum Dd2 in whole red blood cells, using parasite LDH activity as an index of growth. Test compounds present at 2uM; assay type: functional

Structure (SMILES) | Inhibition [%]
O=C(NCc1ccco1)c1ccc(CN2CCN(C(c3ccccc3)c3ccccc3)CC2)cc1 | 92
CCc1cn2c3c(cc(C(=O)N[C@@H](Cc4ccccc4)[C@H](O)CNCC(C)C)cc13)N(C)S(=O)(=O)CC2 | 99
c1ccc(CN2CCN(c3cc(-c4cncc(-c5ccccc5)c4)nc(-c4ccccc4)n3)CC2)cc1 | 12
Brc1ccc(Nc2ccnc3cc(-c4nccs4)ccc23)cc1Oc1ccnc2cc(-c3nccs3)ccc12 | 83
Clc1ccc(-c2[nH]c3ccccc3c2CN2CCC(N3CCCCC3)CC2)cc1 | 15
O=C(/C=C/c1ccc(Cl)c(Cl)c1)NCCCCCCN1CCN(C(=O)Nc2cc(Cl)nc(Cl)c2)CC1 | 0
Clc1nc2ccccn2c1C=Cc1ccc2ccccc2n1 | 75
CCN(CCNC(=O)Cn1c(C)cc2cc([N+](=O)[O-])ccc21)c1cccc(C)c1 | 95
CC(=O)NCCNCc1cccc(C(=O)NCc2cccc(C(F)(F)F)c2)c1 | 0
Cl.O=c1cc(NCCCNC2CCOc3c(Cl)cc(Cl)cc32)[nH]c2ccccc12 (stereo not given) | 88
CCOc1cc(Br)c(C(C)NC(=O)c2ccccc2)cc1OCC (stereo not given) | 10
Cl.O=c1cc(NCCCNCc2ccc(Cl)c(Cl)c2)[nH]c2cc(F)cc(F)c12 | 94
Cc1ccc(Nc2nc(N/N=C/c3cccc([N+](=O)[O-])c3)nc(Nc3ccccc3)n2)c(C)c1 | 97
CC(C)N1CCC(NC(=O)N2CCCN(c3ncnc4cc(-c5ccccc5)sc34)CC2)CC1.O=C(O)C(F)(F)F | 11
CN1CCC(N2CCN(Cc3ccc(-c4ccc(-c5nc6cc(F)ccc6[nH]5)s4)cc3)CC2)CC1.O=C(O)C(F)(F)F | 100
O=C(O)C(F)(F)F.c1cc(CN2CCC(CCN3CCCCC3)CC2)cc(-c2cccc(-c3nc4ccccc4[nH]3)c2)c1 | 100
O=C(NCCCCCN1CCC(c2c[nH]c3ccccc23)CC1)Nc1ccc(Br)cc1 | 0
CCn1c(Cc2ccccc2)nnc1SCC(=O)N1c2ccccc2Sc2ccccc21 | 96
Br.CC(CCON1C(N)=NC(N)=NC1(C)C)c1ccc(Cl)c(Cl)c1 (stereo not given) | 97
C=C(C)Cn1cc(C2CCN(CCCCNC(=O)c3sc(-c4ccc(Cl)cc4Cl)nc3CO)CC2)c2ccccc21 | 19

Structure (SMILES) | Inhibition [%]
COc1ccc(Cn2c(Nc3cccc(C(F)(F)F)c3)nc3cc(C(=O)NCCN4CCCC4)ccc32)cc1Cl | 54
Cc1sc(CNCCCNc2cc(=O)c3ccccc3[nH]2)cc1Br | 83
O=C(Cn1c(CCc2cccc(F)c2F)nc(=O)c2ccccc21)N(CCN1CCCCC1)Cc1ccc(-c2ccc(C(F)(F)F)cc2)cc1.O=C(O)C(O)C(O)C(=O)O | 89
Cc1ccccc1CNc1nccc(NCCC(=O)Nc2ccccc2)n1.O=C(O)C(F)(F)F | 15
O=C(O)C(F)(F)F.Oc1ccc(CCNc2nc(NCCCOc3ccccc3-c3cccnc3)nc(N3CCNCC3)n2)cc1 | 1
C(=N\Nc1nccc2sc(-c3cccnc3)cc12)/c1ccncc1 | 94
O=C(Nc1ccc(Cl)cc1)N[C@H]1CCN(CCCCCNC(=O)C2CC2c2ccc(Cl)c(Cl)c2)C1 (stereo not given in full) | 1
CCN(CC)c1nc(-c2ccccc2)cc(-c2ccccc2)c1C#N | 66
N#Cc1ccc(N[C@@H](CC2CCCCC2)C(=O)NCc2cc(Cl)cc(Cl)c2)c2ccccc12.O=C(O)C(F)(F)F | 88
Nc1ncc(-c2ccc(F)cc2)c2ccc(-c3cccc(F)c3)cc12 | 89
OC(c1ccccc1)C1CN(Cc2ccccc2)CCC1(O)c1ccccc1 (stereo not given) | 82
CCNc1cc(C(=O)NC(Cc2ccccc2)C(O)CNC(C)(C)CCCC(C)C)c(F)c(N2CCCS2(=O)=O)c1.O=CO (stereo not given) | 97
OCCc1ccc(Nc2nccc(-c3nnc4ccccn34)n2)cc1 | 46
Cc1ccc2ncc(Cl)c(CCN3CCC(NCc4ccc5c(n4)NC(=O)CS5)CC3)c2n1.Cl | 12
CN1CCCC(CN2CCN(Cc3ccc(-c4ccc(-c5nc6cc(F)ccc6[nH]5)s4)cc3)CC2)C1.O=C(O)C(F)(F)F (stereo not given) | 100
CCC(C)(C)c1ccc(Oc2ccc(NC(=O)Nc3ccc(Cl)c(Cl)c3)cc2)cc1 | 97
CCOc1ccc2c(=NN=Cc3ccc(OC)c(OC)c3)cc(C)[nH]c2c1 | 58
Cc1cc(C(=O)CN2C(=O)NC(C)(c3ccc4ccccc4c3)C2=O)c(C)n1Cc1ccco1 (stereo not given) | 71
Cc1ccc(C)c2sc(N(CCCn3ccnc3)C(=O)c3ccco3)nc12.Cl | 63
CN(C)CC(O)C(O)(c1ccccc1)c1ccc(F)cc1.Cl (stereo not given) | 10
